{"source": "the supplement of paper PMC8728848", "test_in_all_cases": "glycan array binding signal (z-score within array); higher = stronger binding", "conditions_in_all_cases": "glycan notation: IUPAC condensed, linker removed", "key": {"[1]": {"molecular_target": "Fuc(a1-2)Gal(b1-4)[Fuc(a1-3)]GlcNAc(b1-3)GalNAc", "summary_of_the_method": "(§1)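 Columns mapping to the same glycan were averaged after glycan names were converted to IUPAC-condensed notation. The data come from 3228 arrays in the Consortium for Functional Glycomics database, limited to those with an available protein sequence. Binding is reported as a within-array Z-score averaged across arrays of one protein sequence and across linkers.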"}, "[2]": {"molecular_target": "Fuc(a1-2)[Gal(a1-3)]Gal(b1-3)GlcNAc", "summary_of_the_method": "as §1"}, "[3]": {"molecular_target": "Fuc(a1-2)[Gal(a1-3)]Gal(b1-3)GlcNAc(b1-2)Man(a1-3)[Fuc(a1-2)[Gal(a1-3)]Gal(b1-3)GlcNAc(b1-2)Man(a1-6)]Man(b1-4)GlcNAc(b1-4)GlcNAc", "summary_of_the_method": "as §1"}, "[4]": {"molecular_target": "Fuc(a1-2)[Gal(a1-3)]Gal(b1-3)GlcNAc(b1-2)Man(a1-3)[Fuc(a1-2)[Gal(a1-3)]Gal(b1-3)GlcNAc(b1-2)Man(a1-6)]Man(b1-4)GlcNAc(b1-4)[Fuc(a1-6)]GlcNAc", "summary_of_the_method": "as §1"}, "[5]": {"molecular_target": "Fuc(a1-2)[Gal(a1-3)]Gal(b1-3)GlcNAc(b1-6)GalNAc", "summary_of_the_method": "as §1"}, "[6]": {"molecular_target": "Fuc(a1-2)[Gal(a1-3)]Gal(b1-4)Glc", "summary_of_the_method": "as §1"}, "[7]": {"molecular_target": "Fuc(a1-2)[Gal(a1-3)]Gal(b1-4)GlcNAc", "summary_of_the_method": "as §1"}, "[8]": {"molecular_target": "Fuc(a1-2)[Gal(a1-3)]Gal(b1-4)GlcNAc(b1-2)Man", "summary_of_the_method": "as §1"}, "[9]": {"molecular_target": "Fuc(a1-2)[Gal(a1-3)]Gal(b1-4)GlcNAc(b1-2)Man(a1-3)[Fuc(a1-2)[Gal(a1-3)]Gal(b1-4)GlcNAc(b1-2)Man(a1-6)]Man(b1-4)GlcNAc(b1-4)GlcNAc", "summary_of_the_method": "as §1"}, "[10]": {"molecular_target": "Fuc(a1-2)[Gal(a1-3)]Gal(b1-4)GlcNAc(b1-2)Man(a1-3)[Fuc(a1-2)[Gal(a1-3)]Gal(b1-4)GlcNAc(b1-2)Man(a1-6)]Man(b1-4)GlcNAc(b1-4)[Fuc(a1-6)]GlcNAc", "summary_of_the_method": "as §1"}, "[11]": {"molecular_target": "Fuc(a1-2)[Gal(a1-3)]Gal(b1-4)GlcNAc(b1-3)GalNAc", "summary_of_the_method": "as §1"}, "[12]": {"molecular_target": "Fuc(a1-2)[Gal(a1-3)]Gal(b1-4)GlcNAc(b1-6)GalNAc", "summary_of_the_method": "as §1"}, "[13]": {"molecular_target": "Fuc(a1-2)[Gal(a1-3)]Gal(b1-4)[Fuc(a1-3)]GlcNAc", "summary_of_the_method": "as §1"}, "[14]": {"molecular_target": "Fuc(a1-3)[Gal(b1-4)]GlcNAc(b1-2)Man(a1-3)[Fuc(a1-3)[Gal(b1-4)]GlcNAc(b1-2)Man(a1-6)]Man(b1-4)GlcNAc(b1-4)GlcNAc", "summary_of_the_method": "as §1"}, "[15]": {"molecular_target": "Fuc(a1-3)[Gal(b1-4)]GlcNAc(b1-3)Gal(b1-3)[Fuc(a1-4)]GlcNAc", "summary_of_the_method": "as §1"}, "[16]": {"molecular_target": "Fuc(a1-3)[Gal(b1-4)]GlcNAc(b1-3)Gal(b1-4)[Fuc(a1-3)]GlcNAc(b1-3)Gal(b1-4)[Fuc(a1-3)]GlcNAc", "summary_of_the_method": "as §1"}, "[17]": {"molecular_target": "Fuc(a1-3)[Gal(b1-4)]GlcNAc(b1-6)GalNAc", "summary_of_the_method": "as §1"}, "[18]": {"molecular_target": "Fuc(a1-3)[Gal3S(b1-4)]GlcNAc6S", "summary_of_the_method": "as §1"}, "[19]": {"molecular_target": "Gal(a1-3)Fuc(a1-2)Gal(b1-4)GlcNAc(b1-3)[Gal(a1-3)Fuc(a1-2)Gal(b1-4)GlcNAc(b1-6)]GalNAc", "summary_of_the_method": "as §1"}, "[20]": {"molecular_target": "Gal(b1-3)GlcNAc(b1-2)Man(a1-3)[Gal(b1-3)GlcNAc(b1-2)Man(a1-6)]Man(b1-4)GlcNAc(b1-4)GlcNAc", "summary_of_the_method": "as §1"}, "[21]": {"molecular_target": "Gal(b1-3)GlcNAc(b1-3)Gal(b1-4)GlcNAc(b1-3)Gal(b1-4)GlcNAc(b1-2)[Gal(b1-3)GlcNAc(b1-3)Gal(b1-4)GlcNAc(b1-3)Gal(b1-4)GlcNAc(b1-6)]Man(a1-6)[Gal(b1-3)GlcNAc(b1-3)Gal(b1-4)GlcNAc(b1-3)Gal(b1-4)GlcNAc(b1-2)Man(a1-3)]Man(b1-4)GlcNAc(b1-4)[Fuc(a1-6)]GlcNAc", "summary_of_the_method": "as §1"}, "[22]": {"molecular_target": "Gal(b1-4)GlcNAc(b1-2)Man(a1-3)Man(b1-4)GlcNAc(b1-4)GlcNAc", "summary_of_the_method": "as §1"}, "[23]": {"molecular_target": "Gal(b1-4)GlcNAc(b1-2)Man(a1-3)[GlcNAc(b1-2)Man(a1-6)]Man(b1-4)GlcNAc(b1-4)GlcNAc", "summary_of_the_method": "as §1"}, "[24]": {"molecular_target": "Gal(b1-4)GlcNAc(b1-2)[Gal(b1-4)GlcNAc(b1-4)]Man(a1-3)[Gal(b1-4)GlcNAc(b1-2)Man(a1-6)]Man(b1-4)GlcNAc(b1-4)GlcNAc", "summary_of_the_method": "as §1"}, "[25]": {"molecular_target": "Gal(b1-4)GlcNAc(b1-3)Gal(b1-3)GalNAc", "summary_of_the_method": "as §1"}, "[26]": {"molecular_target": "Gal(b1-4)GlcNAc(b1-3)Gal(b1-3)GlcNAc", "summary_of_the_method": "as §1"}, "[27]": {"molecular_target": "Gal(b1-4)GlcNAc(b1-3)Gal(b1-4)Glc", "summary_of_the_method": "as §1"}, "[28]": {"molecular_target": "Gal(b1-4)GlcNAc(b1-3)Gal(b1-4)GlcNAc(b1-3)Gal(b1-4)GlcNAc(b1-2)Man(a1-3)[Gal(b1-4)GlcNAc(b1-3)Gal(b1-4)GlcNAc(b1-3)Gal(b1-4)GlcNAc(b1-2)Man(a1-6)]Man(b1-4)GlcNAc(b1-4)[Fuc(a1-6)]GlcNAc", "summary_of_the_method": "as §1"}}, "note": "This excerpt belongs to a sample that is enriched for the strongest signals.", "data": [{"binder": "EEA (Euonymus europaeus) (protein) MASTIIATGPTYRVYCRAAPNYNMIVGKGVAFLAPIDETNELQYWYKDDTYSYIKDEAGLPAFSLVNKATGLTLKHSNHHPVPVKLVTYNPNVVDESVLWSQADDRGDGYSAIRSLTNPASHLEAAPLNDWSYNGAIIMGGVWIDAYNQQWKIEPHTG", "values": [{"measurement": "glycan array binding signal (z-score)", "setting": "[1]", "value": 0.023}, {"measurement": "glycan array binding signal (z-score)", "setting": "[2]", "value": 5.83}, {"measurement": "glycan array binding signal (z-score)", "setting": "[3]", "value": 5.22}, {"measurement": "glycan array binding signal (z-score)", "setting": "[4]", "value": 3.76}, {"measurement": "glycan array binding signal (z-score)", "setting": "[5]", "value": 3.77}, {"measurement": "glycan array binding signal (z-score)", "setting": "[6]", "value": 4.49}, {"measurement": "glycan array binding signal (z-score)", "setting": "[7]", "value": 6.17}, {"measurement": "glycan array binding signal (z-score)", "setting": "[8]", "value": 3.94}, {"measurement": "glycan array binding signal (z-score)", "setting": "[9]", "value": 11.4}, {"measurement": "glycan array binding signal (z-score)", "setting": "[10]", "value": 5.12}, {"measurement": "glycan array binding signal (z-score)", "setting": "[11]", "value": 4.01}, {"measurement": "glycan array binding signal (z-score)", "setting": "[12]", "value": -0.195}, {"measurement": "glycan array binding signal (z-score)", "setting": "[13]", "value": -0.181}, {"measurement": "glycan array binding signal (z-score)", "setting": "[14]", "value": -0.21}, {"measurement": "glycan array binding signal (z-score)", "setting": "[15]", "value": -0.169}, {"measurement": "glycan array binding signal (z-score)", "setting": "[16]", "value": -0.252}, {"measurement": "glycan array binding signal (z-score)", "setting": "[17]", "value": -0.124}, {"measurement": "glycan array binding signal (z-score)", "setting": "[18]", "value": -0.209}, {"measurement": "glycan array binding signal (z-score)", "setting": "[19]", "value": 4.66}, {"measurement": "glycan array binding signal (z-score)", "setting": "[20]", "value": -0.157}, {"measurement": "glycan array binding signal (z-score)", "setting": "[21]", "value": -0.049}, {"measurement": "glycan array binding signal (z-score)", "setting": "[22]", "value": -0.282}, {"measurement": "glycan array binding signal (z-score)", "setting": "[23]", "value": -0.235}, {"measurement": "glycan array binding signal (z-score)", "setting": "[24]", "value": -0.173}, {"measurement": "glycan array binding signal (z-score)", "setting": "[25]", "value": -0.23}, {"measurement": "glycan array binding signal (z-score)", "setting": "[26]", "value": -0.101}, {"measurement": "glycan array binding signal (z-score)", "setting": "[27]", "value": -0.156}, {"measurement": "glycan array binding signal (z-score)", "setting": "[28]", "value": -0.144}]}]}
